# In PubChem BioAssay (NCI):
# The panel holds about 83,000 compounds, 20% with a hit somewhere; the sample as a whole holds those more often.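 Compound tested at a single concentration for 48 hours in 96-well plates; a percent growth value below 10 was scored as active.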 A number with no mark means an inactive call. The source made the active and inactive calls.
# Tested on: HL-60(TB) leukemia
# Experiment: NCI-60 one-dose screen, 48 h (100 = growth as untreated, 0 = no growth, -100 = all killed)
# Settings: 10 µM unless noted
row,Compound,growth
1,CCOC(=O)c1ccc(NC(=O)Nc2nccs2)cc1,-50.1% (active)
2,CCCCCCN(CCCCCC)CCC(O)c1ccc2ccccc2c1 (stereo unspecified),42.4%
3,Fc1ccccc1Nc1ccc2nnc(-c3ccncc3)n2n1,92.6%
4,Cn1c(I)c(C#C[Si](C)(C)C)c(=O)[nH]c1=O,-67.8% (active)
5,O=C(Nc1nc(-c2ccc(Br)cc2)cs1)c1cc(-c2ccc(Br)cc2)nc2ccc(Cl)cc12,96.6%
6,Cc1ccc(Cc2cnc(NC(=O)CN3C(=O)/C(=C\c4ccccc4)SC3=S)s2)cc1,99.6%
7,N=C(N)c1ccc(OCCSCCOc2ccc(C(=N)N)cc2)cc1,77.9%
8,O=c1c(/C=C/c2ccco2)nnc2sc(Nc3ccc(Cl)cc3)nn12,101%
9,CC(=O)N=c1ccc2nc3c(cc(N)c4ccccc43)oc-2c1,-82.9% (active)
10,CCCCCCC1(/C=N/NC(N)=O)NC(=O)NC1=O (stereo unspecified),96.7%
11,COc1ccc(C(=O)COc2cccc(/C=C3\Oc4ccc5ccccc5c4C3=O)c2)cc1,90.7%
12,COc1cc(C2CC(c3ccc(Nc4ccnc5cc(Cl)ccc45)cc3)=NN2c2ccc(Cl)cc2)cc(OC)c1OC (stereo unspecified),40.3%
13,Cc1[nH]c(C(=O)Nc2ccccc2OC2CCNC2)c(Cl)c1Cl (stereo unspecified),90.6%
14,NC(=O)c1c(NC(=O)/C=C/c2cccs2)sc2c1CCC(=O)C2,2.8% (active)
15,CC(=O)c1ccc(Nc2nc(NCCO)nc(Nc3ccc(Cl)cc3)n2)cc1,103%
16,COc1ccc(-c2c(C(=O)NS(C)(=O)=O)n(Cc3cccc(C(F)(F)F)c3)c3ccccc23)cc1,102%
17,c1cc[c]([Bi]([c]2ccccc2)[c]2ccccc2)cc1,96.6%
18,COc1cc(C(=O)NC(=S)Nc2ccc3ccccc3c2)cc(OC)c1OC,97.1%
19,CCc1nc2cc(/C=C/C(=O)NO)c(F)cc2c(=O)n1CCc1ccccc1,-8.55% (active)
20,C=C1C(=O)O[C@H]2[C@H]1CC/C(COC(=O)c1ccc3ccccc3c1)=C\CC[C@@]1(C)O[C@@H]21,-53.5% (active)
21,O=c1[nH]c(-c2ccc(Cl)cc2)cn1-c1ccc(-n2cc(-c3ccc(Cl)cc3)[nH]c2=O)cc1,112%
22,O=Cc1ccc(-c2cn3ccnc3c(-c3ccc4ncn(Cc5ccccc5)c4c3)n2)cc1,83.5%
23,CN(C)c1ccc2c(c1)/C(=N/O)c1ccccc1-2,87.3%
24,Cn1cc(-c2csc(-c3c[nH]c4ccccc34)n2)c2cnccc21,-30.2% (active)
25,CC(=O)Nc1ccccc1-c1n[nH]c(=O)[nH]c1=O,109%
26,COc1cc2nc3cc([N+](=O)[O-])ccc3c(NCCNCC(C)O)c2cc1OC (stereo unspecified),-16.8% (active)
